One compound from ChEMBL document CHEMBL1961873, “Compounds: GSK PKIS; Assays: Nanosyn kinase panel” (2012) can be followed below.

Structures are written as SMILES.

The target in experiment [1] is Sphingosine kinase 1 (Homo sapiens) (UniProt Q9NYA1). Conditions: at 1 µM.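 Note: mean SPHK1 inhibition value reported from the GSK PKIS kinase panel screen.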
Experiment [2] has as its target T1, Sphingosine kinase 2 (Homo sapiens) (UniProt Q9NRA0).
T1 sequence (whole entry): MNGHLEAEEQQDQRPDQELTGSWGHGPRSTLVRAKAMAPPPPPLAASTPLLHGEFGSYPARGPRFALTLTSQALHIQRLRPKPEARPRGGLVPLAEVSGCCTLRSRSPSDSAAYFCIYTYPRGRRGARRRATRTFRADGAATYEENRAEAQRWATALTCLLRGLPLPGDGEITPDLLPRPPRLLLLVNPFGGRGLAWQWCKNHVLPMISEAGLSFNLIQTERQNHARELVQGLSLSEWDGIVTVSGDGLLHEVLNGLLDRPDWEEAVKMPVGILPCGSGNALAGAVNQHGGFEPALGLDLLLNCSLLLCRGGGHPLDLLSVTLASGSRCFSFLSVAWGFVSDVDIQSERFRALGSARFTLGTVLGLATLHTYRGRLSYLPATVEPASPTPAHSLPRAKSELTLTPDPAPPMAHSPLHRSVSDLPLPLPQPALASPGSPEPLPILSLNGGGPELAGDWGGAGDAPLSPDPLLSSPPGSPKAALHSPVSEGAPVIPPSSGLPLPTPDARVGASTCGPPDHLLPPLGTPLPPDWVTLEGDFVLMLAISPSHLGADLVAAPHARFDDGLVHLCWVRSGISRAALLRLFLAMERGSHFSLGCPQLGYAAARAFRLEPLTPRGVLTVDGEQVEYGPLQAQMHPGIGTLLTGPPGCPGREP
Conditions: at 0.1 µM.

Experiment [3] addresses T1, Sphingosine kinase 2 (Homo sapiens). Conditions: at 1 µM.
Experiment [4] concerns the target Casein kinase II subunit alpha (Homo sapiens) (UniProt P68400). Conditions: at 0.1 µM.
The target is the same in experiment [5]. Conditions: at 1 µM.
The target of experiment [6] is T2, Inhibitor of nuclear factor kappa-B kinase subunit alpha (Homo sapiens) (UniProt O15111).
T2 sequence (whole entry): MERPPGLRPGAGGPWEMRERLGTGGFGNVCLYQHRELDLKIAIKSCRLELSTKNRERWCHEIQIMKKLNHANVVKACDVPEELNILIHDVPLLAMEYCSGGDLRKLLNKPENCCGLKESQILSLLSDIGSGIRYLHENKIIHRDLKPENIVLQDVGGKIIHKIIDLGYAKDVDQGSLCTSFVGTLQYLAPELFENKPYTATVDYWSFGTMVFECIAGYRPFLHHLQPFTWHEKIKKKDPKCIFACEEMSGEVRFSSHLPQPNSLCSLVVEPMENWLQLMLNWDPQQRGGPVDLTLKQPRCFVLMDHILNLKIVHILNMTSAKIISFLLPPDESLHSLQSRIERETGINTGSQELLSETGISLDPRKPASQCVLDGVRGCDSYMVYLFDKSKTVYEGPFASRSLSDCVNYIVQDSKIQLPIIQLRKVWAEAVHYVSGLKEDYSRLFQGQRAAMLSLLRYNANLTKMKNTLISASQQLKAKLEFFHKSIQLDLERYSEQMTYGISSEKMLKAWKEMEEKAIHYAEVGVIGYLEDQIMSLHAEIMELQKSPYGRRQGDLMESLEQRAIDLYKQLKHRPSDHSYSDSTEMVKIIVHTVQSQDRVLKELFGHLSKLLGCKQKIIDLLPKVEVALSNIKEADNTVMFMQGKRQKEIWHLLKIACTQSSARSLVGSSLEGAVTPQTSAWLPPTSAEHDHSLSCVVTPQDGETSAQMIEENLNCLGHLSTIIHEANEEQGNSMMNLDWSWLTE
The note with it: at 0.1 µM.

The target in experiment [7] is T2, Inhibitor of nuclear factor kappa-B kinase subunit alpha (Homo sapiens). Conditions: at 1 µM.
Experiment [8] addresses T3, Inhibitor of nuclear factor kappa-B kinase subunit beta (Homo sapiens) (UniProt O14920).
T3 sequence (whole entry): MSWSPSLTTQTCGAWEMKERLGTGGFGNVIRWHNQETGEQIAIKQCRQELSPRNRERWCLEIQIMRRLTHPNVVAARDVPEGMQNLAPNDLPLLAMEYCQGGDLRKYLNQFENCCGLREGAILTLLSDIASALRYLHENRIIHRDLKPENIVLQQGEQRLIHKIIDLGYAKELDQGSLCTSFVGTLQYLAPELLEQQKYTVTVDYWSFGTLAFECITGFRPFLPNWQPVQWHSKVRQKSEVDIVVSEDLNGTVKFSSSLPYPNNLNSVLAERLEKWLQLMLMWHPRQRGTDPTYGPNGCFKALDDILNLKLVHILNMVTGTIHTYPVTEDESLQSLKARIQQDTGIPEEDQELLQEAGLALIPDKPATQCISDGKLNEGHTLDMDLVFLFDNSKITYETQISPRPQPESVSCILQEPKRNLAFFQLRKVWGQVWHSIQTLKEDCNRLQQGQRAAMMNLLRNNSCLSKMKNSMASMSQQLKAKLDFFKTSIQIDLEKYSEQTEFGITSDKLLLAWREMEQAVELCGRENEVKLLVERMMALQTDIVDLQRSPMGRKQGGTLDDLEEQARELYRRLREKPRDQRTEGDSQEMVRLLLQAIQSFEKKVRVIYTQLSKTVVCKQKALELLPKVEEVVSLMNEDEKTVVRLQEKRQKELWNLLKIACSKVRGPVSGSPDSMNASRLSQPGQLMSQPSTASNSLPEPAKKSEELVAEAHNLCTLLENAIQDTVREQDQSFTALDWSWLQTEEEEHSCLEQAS
Conditions: at 0.1 µM.

In experiment [9] the target is T3, Inhibitor of nuclear factor kappa-B kinase subunit beta (Homo sapiens). Conditions: at 1 µM.
Experiment [10] deals with T4, Inhibitor of nuclear factor kappa-B kinase subunit epsilon (Homo sapiens) (UniProt Q14164).
T4 sequence (whole entry): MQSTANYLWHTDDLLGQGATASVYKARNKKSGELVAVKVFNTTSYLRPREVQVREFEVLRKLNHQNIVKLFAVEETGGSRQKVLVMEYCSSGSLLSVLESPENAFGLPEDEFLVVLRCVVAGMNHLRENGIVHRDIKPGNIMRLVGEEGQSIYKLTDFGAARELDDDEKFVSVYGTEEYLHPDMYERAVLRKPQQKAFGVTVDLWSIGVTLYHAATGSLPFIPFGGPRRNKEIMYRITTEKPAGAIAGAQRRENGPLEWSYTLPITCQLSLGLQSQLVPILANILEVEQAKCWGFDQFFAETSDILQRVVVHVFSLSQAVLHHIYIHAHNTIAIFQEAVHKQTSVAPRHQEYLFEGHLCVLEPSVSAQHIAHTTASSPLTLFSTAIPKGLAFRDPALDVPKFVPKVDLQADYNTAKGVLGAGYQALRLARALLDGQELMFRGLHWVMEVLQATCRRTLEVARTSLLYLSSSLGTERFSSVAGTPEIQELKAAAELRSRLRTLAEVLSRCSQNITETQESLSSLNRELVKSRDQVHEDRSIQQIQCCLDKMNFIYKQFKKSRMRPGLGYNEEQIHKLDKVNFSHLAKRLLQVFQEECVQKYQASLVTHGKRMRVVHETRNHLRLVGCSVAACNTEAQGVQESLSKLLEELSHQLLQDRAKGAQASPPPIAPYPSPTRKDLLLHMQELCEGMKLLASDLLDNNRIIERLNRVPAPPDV
Conditions: at 0.1 µM.

In experiment [11] the target is T4, Inhibitor of nuclear factor kappa-B kinase subunit epsilon (Homo sapiens). Conditions: at 1 µM.
Experiment [12] addresses T5, Serine/threonine-protein kinase Nek1 (Homo sapiens) (UniProt Q96PY6).
T5 sequence (whole entry): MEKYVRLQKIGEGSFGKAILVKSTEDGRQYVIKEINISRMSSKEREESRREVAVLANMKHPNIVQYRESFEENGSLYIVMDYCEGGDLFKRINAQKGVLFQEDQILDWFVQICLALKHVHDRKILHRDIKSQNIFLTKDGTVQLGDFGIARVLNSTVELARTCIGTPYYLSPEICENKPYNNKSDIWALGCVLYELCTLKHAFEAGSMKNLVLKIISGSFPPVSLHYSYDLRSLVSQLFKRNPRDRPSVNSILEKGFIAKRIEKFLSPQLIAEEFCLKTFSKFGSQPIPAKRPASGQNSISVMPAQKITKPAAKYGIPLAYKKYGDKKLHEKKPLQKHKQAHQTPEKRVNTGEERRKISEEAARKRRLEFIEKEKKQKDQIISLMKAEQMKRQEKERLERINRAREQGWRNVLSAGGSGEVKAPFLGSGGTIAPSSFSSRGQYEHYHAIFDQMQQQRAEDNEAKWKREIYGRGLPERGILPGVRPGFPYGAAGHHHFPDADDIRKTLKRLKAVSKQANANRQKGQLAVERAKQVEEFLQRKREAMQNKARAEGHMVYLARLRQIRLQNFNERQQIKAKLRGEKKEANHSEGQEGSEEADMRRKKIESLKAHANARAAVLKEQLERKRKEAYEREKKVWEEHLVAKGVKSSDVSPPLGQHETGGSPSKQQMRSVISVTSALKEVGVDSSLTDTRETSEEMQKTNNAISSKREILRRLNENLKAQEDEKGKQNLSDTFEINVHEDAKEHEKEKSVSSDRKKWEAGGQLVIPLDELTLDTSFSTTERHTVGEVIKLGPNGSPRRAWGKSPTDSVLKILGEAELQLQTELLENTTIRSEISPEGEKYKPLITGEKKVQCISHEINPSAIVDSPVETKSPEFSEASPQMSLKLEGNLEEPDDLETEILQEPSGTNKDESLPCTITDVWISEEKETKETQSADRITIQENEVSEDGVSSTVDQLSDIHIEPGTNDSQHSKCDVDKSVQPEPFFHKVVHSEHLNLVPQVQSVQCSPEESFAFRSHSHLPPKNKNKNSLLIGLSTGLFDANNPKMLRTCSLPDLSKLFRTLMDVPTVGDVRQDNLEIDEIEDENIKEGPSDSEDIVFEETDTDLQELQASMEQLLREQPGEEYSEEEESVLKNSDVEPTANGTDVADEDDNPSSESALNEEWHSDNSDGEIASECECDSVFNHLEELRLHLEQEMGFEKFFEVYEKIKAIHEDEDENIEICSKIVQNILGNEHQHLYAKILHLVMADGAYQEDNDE
The note with it: at 0.1 µM.

Experiment [13] concerns the target T5, Serine/threonine-protein kinase Nek1 (Homo sapiens). The note with it: at 1 µM.
Experiment [14] has as its target T6, Serine/threonine-protein kinase Nek2 (Homo sapiens) (UniProt P51955).
T6 sequence (whole entry): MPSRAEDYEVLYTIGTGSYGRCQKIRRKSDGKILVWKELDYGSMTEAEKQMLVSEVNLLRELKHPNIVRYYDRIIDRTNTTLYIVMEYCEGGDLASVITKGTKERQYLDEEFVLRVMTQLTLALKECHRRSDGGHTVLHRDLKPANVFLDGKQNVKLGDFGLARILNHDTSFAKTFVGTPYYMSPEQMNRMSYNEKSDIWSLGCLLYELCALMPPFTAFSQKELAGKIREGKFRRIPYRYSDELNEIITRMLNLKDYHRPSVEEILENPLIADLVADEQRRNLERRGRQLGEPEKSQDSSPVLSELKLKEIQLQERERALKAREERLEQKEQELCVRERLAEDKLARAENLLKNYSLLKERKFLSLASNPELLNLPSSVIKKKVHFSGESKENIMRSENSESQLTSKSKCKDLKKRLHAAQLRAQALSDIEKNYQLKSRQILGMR
The note with it: at 0.1 µM.

The target of experiment [15] is T6, Serine/threonine-protein kinase Nek2 (Homo sapiens). The note with it: at 1 µM.
The target in experiment [16] is Serine/threonine-protein kinase Nek6 (Homo sapiens) (UniProt Q9HC98). Conditions: at 0.1 µM.
Experiment [17] has the same target. Conditions: at 1 µM.
The target in experiment [18] is Serine/threonine-protein kinase Nek7 (Homo sapiens) (UniProt Q8TDX7). Conditions: at 0.1 µM.
Experiment [19] shares this target. The note with it: at 1 µM.
In experiment [20] the target is T7, Serine/threonine-protein kinase Nek9 (Homo sapiens) (UniProt Q8TD19).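 Note: reported value is the mean percent inhibition of NEK9.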
T7 sequence (whole entry): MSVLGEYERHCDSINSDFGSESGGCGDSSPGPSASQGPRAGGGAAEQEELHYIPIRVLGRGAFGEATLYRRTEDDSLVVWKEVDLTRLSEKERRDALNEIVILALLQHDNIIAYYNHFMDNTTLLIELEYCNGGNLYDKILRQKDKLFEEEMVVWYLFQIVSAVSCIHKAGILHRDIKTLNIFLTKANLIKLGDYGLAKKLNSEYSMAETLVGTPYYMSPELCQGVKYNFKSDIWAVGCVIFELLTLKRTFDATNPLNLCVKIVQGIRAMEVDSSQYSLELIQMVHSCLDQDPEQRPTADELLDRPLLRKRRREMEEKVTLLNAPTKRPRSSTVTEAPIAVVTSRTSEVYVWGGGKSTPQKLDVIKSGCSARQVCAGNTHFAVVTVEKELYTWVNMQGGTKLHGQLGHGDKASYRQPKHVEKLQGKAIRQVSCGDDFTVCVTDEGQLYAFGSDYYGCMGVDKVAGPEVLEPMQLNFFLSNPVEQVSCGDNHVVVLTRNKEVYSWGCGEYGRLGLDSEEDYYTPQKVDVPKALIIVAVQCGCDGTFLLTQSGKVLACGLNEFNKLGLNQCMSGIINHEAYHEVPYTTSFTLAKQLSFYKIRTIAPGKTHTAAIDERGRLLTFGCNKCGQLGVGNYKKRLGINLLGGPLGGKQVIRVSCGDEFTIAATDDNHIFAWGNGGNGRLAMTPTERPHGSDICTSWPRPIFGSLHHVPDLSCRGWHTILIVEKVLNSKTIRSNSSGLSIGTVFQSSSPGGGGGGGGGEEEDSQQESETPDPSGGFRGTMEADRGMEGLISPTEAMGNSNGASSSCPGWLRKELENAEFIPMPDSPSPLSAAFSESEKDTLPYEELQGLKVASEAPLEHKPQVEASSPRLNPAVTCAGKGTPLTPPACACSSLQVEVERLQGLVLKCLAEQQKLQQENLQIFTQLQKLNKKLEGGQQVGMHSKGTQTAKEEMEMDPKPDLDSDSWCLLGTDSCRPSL
The note with it: at 0.1 µM.

Chain of Casein kinase II subunit alpha (Homo sapiens) (P68400 whole entry, looked up): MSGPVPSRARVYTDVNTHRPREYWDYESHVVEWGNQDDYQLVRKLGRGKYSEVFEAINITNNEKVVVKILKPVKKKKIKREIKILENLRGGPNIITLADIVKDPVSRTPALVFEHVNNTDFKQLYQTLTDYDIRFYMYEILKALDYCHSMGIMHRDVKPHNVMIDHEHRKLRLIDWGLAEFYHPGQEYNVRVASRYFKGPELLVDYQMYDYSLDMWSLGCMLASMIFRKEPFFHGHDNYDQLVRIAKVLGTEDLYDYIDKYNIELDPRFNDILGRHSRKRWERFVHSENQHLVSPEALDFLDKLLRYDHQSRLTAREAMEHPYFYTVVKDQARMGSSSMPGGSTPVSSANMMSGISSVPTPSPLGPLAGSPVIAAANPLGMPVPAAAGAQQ
Chain of Serine/threonine-protein kinase Nek7 (Homo sapiens) (Q8TDX7 whole entry, looked up): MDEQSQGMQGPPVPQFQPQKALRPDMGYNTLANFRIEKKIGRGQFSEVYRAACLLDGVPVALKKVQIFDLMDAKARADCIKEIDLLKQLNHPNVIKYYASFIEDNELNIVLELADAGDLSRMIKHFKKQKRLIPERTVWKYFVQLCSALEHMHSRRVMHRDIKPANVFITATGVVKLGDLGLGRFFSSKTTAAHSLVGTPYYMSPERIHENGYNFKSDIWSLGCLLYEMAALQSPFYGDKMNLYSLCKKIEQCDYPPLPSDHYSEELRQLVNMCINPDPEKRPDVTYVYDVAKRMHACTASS
Chain of Serine/threonine-protein kinase Nek6 (Homo sapiens) (Q9HC98 whole entry): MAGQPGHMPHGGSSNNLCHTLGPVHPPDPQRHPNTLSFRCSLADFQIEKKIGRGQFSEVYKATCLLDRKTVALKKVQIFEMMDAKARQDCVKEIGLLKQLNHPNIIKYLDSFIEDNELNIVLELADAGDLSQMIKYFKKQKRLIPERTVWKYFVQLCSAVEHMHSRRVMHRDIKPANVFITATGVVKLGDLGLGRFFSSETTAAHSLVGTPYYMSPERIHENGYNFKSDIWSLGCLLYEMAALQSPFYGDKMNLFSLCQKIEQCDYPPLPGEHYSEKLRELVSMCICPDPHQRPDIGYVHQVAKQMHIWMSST
Chain of Sphingosine kinase 1 (Homo sapiens) (Q9NYA1 whole entry): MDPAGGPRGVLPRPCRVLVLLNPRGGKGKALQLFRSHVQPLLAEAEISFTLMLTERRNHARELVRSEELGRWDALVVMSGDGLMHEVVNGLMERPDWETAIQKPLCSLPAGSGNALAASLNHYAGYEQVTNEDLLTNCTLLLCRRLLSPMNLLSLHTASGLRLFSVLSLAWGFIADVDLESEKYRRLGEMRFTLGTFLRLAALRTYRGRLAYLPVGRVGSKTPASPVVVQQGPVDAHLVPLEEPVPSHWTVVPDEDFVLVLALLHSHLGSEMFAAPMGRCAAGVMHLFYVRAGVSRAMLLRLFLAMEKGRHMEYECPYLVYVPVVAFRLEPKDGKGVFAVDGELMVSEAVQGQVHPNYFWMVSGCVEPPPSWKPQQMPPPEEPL

In the case of `N#Cc1cccc(Nc2ncc(-c3ccccc3)o2)c1`, the inhibition in experiment [1] is -2.86%; in experiment [2], 0.09%; in experiment [3] it was -1.96%; in [4], 2.39%; in experiment [5], 11.7%; in experiment [6] it was 5.02%. The inhibition in [7] is 3.79%; in experiment [8], 3.29%; in experiment [9], 5.96%; in experiment [10] it was 5.55%; in experiment [11], 6.35%; in experiment [12], 1.6%. Besides, the inhibition turned out to be 2.44% in experiment [13]; 2.51% in [14]; 0.06% in experiment [15]; 1.87% in experiment [16]; 5.4% in experiment [17]; 2.82% in experiment [18]. For the same compound, the inhibition in experiment [19] was determined as 1.01%; in experiment [20] it was 8.32%.
